The values below come from PubChem BioAssay (EPA / NIEHS).

The structures appear in SMILES notation. Results filed as inconclusive are left out. Activity calls are given as the source filed them. The calls were made as follows, unless noted: active = hit-call score of the fitted dose curve at least 0.9, where 1 is the maximum; inactive = score below 0.9.

The nature of experiment [1]: ATG_PBREM_CIS: Attagene CIS-FACTORIAL HepG2 Assay for human Phenobarbital-responsive Enhancer Module (PBREM) (AID 2282955). The note with it: HepG2 PBREM cis-reporter, Attagene multiplexed transcription; actives raise or lower the signal. The essentials:
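Readout: reporter mRNA, fluorescent RT-PCR fragments separated by capillary electrophoresis. System: HepG2 transiently transfected with cis-regulated reporter units. Exposure: 24 h. Analysis: bidirectional, DMSO baseline.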

The target in experiment [2] is Paired box protein Pax-6 (Homo sapiens) (UniProt P26367). The experiment is described as follows: ATG_Pax6_CIS: Attagene CIS-FACTORIAL HepG2 Assay for human Paired Box 6 (PAX6) (AID 2282956). The following applies: HepG2 CIS-FACTORIAL PAX6 reporter transcription, RNA readout; actives raise or lower the signal. In short, it runs like this:
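DMSO-referenced bidirectional fits of reporter mRNA fluorescence; HepG2 with transient cis-promoter MRTUs, 24 h post-dose, RT-PCR plus capillary electrophoresis detection.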

Experiment [3] can be described thus: ATG_PXRE_CIS: Attagene CIS-FACTORIAL HepG2 Assay for human Pregnane X Receptor Element (PXRE) (AID 2282957). The note with it: HepG2 Attagene CIS-FACTORIAL PXRE reporter, mRNA; actives raise or lower the signal. In short, it runs like this:
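Bidirectional activity, baselined to DMSO, derived from reporter mRNA fluorescence (RT-PCR plus capillary electrophoresis) in HepG2 cells bearing cis-promoter reporter units, 24 h exposure.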

A short description of experiment [4]: ATG_PPRE_CIS: Attagene CIS-FACTORIAL HepG2 Assay for human Peroxisome Proliferator-activated Response Element (PPRE) (AID 2282958). The following applies: HepG2 PPRE cis-element reporter, Attagene transcription factor profiling; actives raise or lower the signal. In short, it runs like this: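 After human HepG2 hepatoma cells were transiently transfected with cis-promoter reporter constructs, they were exposed to test chemicals for 24 hours. Reporter RNA was then reverse-transcribed, PCR-amplified, FAM-labeled, HpaI-digested and quantified by capillary electrophoresis.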

A short description of experiment [5]: ATG_RORE_CIS: Attagene CIS-FACTORIAL HepG2 Assay for human RAR-related Orphan Receptor Element (RORE) (AID 2282959). The following applies: HepG2 Attagene cis-factorial RORE reporter, mRNA; actives raise or lower the signal. The essentials:
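Measured here: transcript induction of a cis-regulated reporter in HepG2 cells transiently transfected via FuGene 6. After 24 h, RNA was processed by RT-PCR and fluorescent capillary electrophoresis; DMSO defined baseline activity.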

The target of experiment [6] is Transcription factor Sp1 (Homo sapiens) (UniProt P08047). The experiment is described as follows: ATG_Sp1_CIS: Attagene CIS-FACTORIAL HepG2 Assay for human Specificity Protein 1 (Sp1) (AID 2282961). The note with it: HepG2 Sp1 cis-reporter transcription, actives raise or lower the signal. The essentials:
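After transient transfection of HepG2 cells with cis-promoter reporter units and 24 h chemical treatment, reporter transcripts were quantified by RT-PCR and capillary electrophoresis fluorescence. Gain- and loss-of-signal fitted against DMSO.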

Experiment [7] is described as follows: ATG_SREBP_CIS: Attagene CIS-FACTORIAL HepG2 Assay for human Sterol Regulatory Element Binding (SREBP) (AID 2282962). The following applies: HepG2 Attagene cis-factorial SREBP reporter, mRNA; actives raise or lower the signal. The essentials: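 In this cis-format assay, HepG2 liver cells express reporters controlled by promoter elements responsive to native transcription factors. Exposure lasts 24 h; reporter mRNA fluorescence from capillary electrophoresis gives the signal, fitted bidirectionally against DMSO.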

The target of experiment [8] is Signal transducer and activator of transcription 3 (Homo sapiens) (UniProt P40763). The experiment can be described thus: ATG_STAT3_CIS: Attagene CIS-FACTORIAL HepG2 Assay for human Signal Transducer and Activator of Transcription 3 (STAT3) (AID 2282963). The note with it: HepG2, Attagene cis-factorial STAT3 reporter transcription; actives raise or lower the signal. In short, it runs like this: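 Cis-factorial format: endogenous transcription factors in HepG2 drive transfected reporter units. After 24 h treatment, reporter RNA was reverse-transcribed, amplified, FAM-labelled and HpaI-digested before CE analysis; activity scored in both directions against DMSO.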
Chain of Signal transducer and activator of transcription 3 (Homo sapiens) (P40763 whole entry, looked up): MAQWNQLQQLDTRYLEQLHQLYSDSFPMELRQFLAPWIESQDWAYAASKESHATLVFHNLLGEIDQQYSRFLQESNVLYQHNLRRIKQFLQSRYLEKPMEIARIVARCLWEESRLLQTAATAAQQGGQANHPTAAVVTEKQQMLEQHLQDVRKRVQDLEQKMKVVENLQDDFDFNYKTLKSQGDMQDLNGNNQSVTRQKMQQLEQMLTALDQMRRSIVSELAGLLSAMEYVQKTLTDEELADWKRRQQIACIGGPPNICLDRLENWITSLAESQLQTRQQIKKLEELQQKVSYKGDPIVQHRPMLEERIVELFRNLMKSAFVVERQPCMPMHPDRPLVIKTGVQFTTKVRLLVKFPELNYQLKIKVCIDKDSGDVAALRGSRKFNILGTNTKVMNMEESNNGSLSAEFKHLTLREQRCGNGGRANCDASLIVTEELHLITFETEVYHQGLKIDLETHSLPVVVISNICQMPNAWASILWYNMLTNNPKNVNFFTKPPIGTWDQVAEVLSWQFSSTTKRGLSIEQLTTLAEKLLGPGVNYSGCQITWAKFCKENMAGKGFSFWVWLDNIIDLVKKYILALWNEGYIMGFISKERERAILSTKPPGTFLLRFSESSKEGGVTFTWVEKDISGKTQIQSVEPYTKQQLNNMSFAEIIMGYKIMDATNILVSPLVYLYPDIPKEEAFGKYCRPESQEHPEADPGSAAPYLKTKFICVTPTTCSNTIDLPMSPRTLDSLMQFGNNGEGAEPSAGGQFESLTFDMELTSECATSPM

The nature of experiment [9]: ATG_TA_CIS: Attagene CIS-FACTORIAL HepG2 Assay for human TA Basal Promoter (AID 2282964). The note with it: HepG2 Attagene CIS-factorial TA basal promoter reporter; actives raise or lower the signal. In short, it runs like this:
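Cis-factorial format in HepG2: reporters report endogenous factors, not chimeric Gal4 fusions. After 24 h treatment, reporter transcripts were measured by RT-PCR-capillary electrophoresis fluorescence, analysed bidirectionally versus DMSO.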

Experiment [10] is described as follows: ATG_TCF_b_cat_CIS: Attagene CIS-FACTORIAL HepG2 Assay for human T-Cell-Factor with beta-catenin (TCF/b-cat) (AID 2282965). The following applies: HepG2 TCF/beta-catenin cis-reporter transcription, actives raise or lower the signal. In short, it runs like this:
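Endogenous transcription factor activity is captured through cis-promoter reporter constructs transiently introduced into human HepG2 liver cells. Induced reporter mRNA is measured after 24 h and fitted bidirectionally relative to DMSO.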

Experiment [11] is described as follows: ATG_TAL_CIS: Attagene CIS-FACTORIAL HepG2 Assay for human TAL Basal Promoter (AID 2282966).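 Also: background control endpoint measuring basal TAL promoter reporter mRNA not a specific factor.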 The following applies: HepG2 Attagene cis-factorial TAL promoter reporter; actives raise or lower the signal. In short, it runs like this:
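Human hepatoma HepG2 cells, transfected with promoter-regulated reporter units, were treated 24 h. Reporter transcript levels, measured through RT-PCR and capillary electrophoresis, were fitted for gain or loss relative to DMSO.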

Experiment [12] in a line: ATG_TGFb_CIS: Attagene CIS-FACTORIAL HepG2 Assay for human Transforming Growth Factor (TGF) (AID 2282967). The note with it: HepG2 Attagene CIS TGFb reporter, mRNA transcription; actives raise or lower the signal. In short, it runs like this:
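Multiplexed cis-reporter HepG2 system, 24 h treatment; mRNA induction read by fluorescence after RT-PCR and CE; DMSO negative control, bidirectional curve fitting.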

Experiment [13] is described as follows: ATG_VDRE_CIS: Attagene CIS-FACTORIAL HepG2 Assay for human Vitamin D Receptor Element (VDRE) (AID 2282968). The following applies: HepG2 VDRE cis-reporter transcription, actives raise or lower the signal. The essentials:
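Measures endogenous factor activity through cis-element-driven reporter transcripts in transiently transfected HepG2. Cells are treated 24 h; reporter mRNA is quantified by RT-PCR and capillary electrophoresis; fitting is bidirectional.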

For experiment [14], the target named is Nuclear receptor subfamily 1 group I member 3 (Homo sapiens) (UniProt Q14994). The experiment can be described thus: ATG_CAR_TRANS: Attagene TRANS-FACTORIAL HepG2 Assay for human Constitutive Androstane Receptor (CAR) (AID 2282969; active = hit-call score of the fitted dose curve at least 0.9, where 1 is the maximum;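 also: activators raise reporter mRNA above DMSO so AC50 marks induction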). The note with it: HepG2 Attagene TRANS-FACTORIAL CAR reporter. The essentials: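 Signal is reporter mRNA induction relative to DMSO, measured 24 h after dosing by RT-PCR with fluorescent primer extension and capillary electrophoresis. Human HepG2 liver cells carried transiently transfected chimeric NR-Gal4/GAL4-UAS reporter constructs.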
Chain of Nuclear receptor subfamily 1 group I member 3 (Homo sapiens) (Q14994 whole entry, looked up, the tested form may be a part): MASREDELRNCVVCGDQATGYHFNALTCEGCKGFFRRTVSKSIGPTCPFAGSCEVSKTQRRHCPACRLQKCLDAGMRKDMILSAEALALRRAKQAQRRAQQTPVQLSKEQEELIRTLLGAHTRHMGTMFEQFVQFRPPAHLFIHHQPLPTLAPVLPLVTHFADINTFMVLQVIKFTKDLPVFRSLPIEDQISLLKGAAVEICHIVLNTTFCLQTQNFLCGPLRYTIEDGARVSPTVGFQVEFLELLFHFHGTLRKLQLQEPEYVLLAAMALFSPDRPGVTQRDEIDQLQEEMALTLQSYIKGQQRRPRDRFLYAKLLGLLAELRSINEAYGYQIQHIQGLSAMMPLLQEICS

Experiment [15] has as its target Estrogen receptor (Homo sapiens) (UniProt P03372). The experiment is described as follows: ATG_ERa_TRANS: Attagene TRANS-FACTORIAL HepG2 Assay for human Estrogen Receptor alpha (ERa) (AID 2282970; active = hit-call score of the fitted dose curve at least 0.9, where 1 is the maximum). The following applies: HepG2 Attagene TRANS ERa GAL4 reporter, mRNA. In short, it runs like this: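 Signal derives from fluorescence of labelled reporter PCR fragments separated by capillary electrophoresis. HepG2 cells transiently carrying multiple GAL4-UAS reporter units were treated 24 hours, and induction above DMSO baseline was fitted as activity.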

Experiment [16] addresses X-box-binding protein 1 (Homo sapiens) (UniProt P17861). The experiment is described as follows: ATG_Xbp1_CIS: Attagene CIS-FACTORIAL HepG2 Assay for human X-box Binding Protein 1 (XBP1) (AID 2282972). The following applies: HepG2 XBP1 cis-element reporter, Attagene multiplex; actives raise or lower the signal. In short, it runs like this: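 Changes in reporter transcript abundance, read by RT-PCR and capillary electrophoresis, reflect endogenous transcription factor activity. Transfected HepG2 cells received compound for 24 hours; DMSO defined baseline for bidirectional analysis.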

Experiment [17] in a line: ATG_M_19_TRANS: Attagene TRANS-FACTORIAL HepG2 Assay for M19 Transcription Factor (Internal Marker) (AID 2282974; active = hit-call score of the fitted dose curve at least 0.9, where 1 is the maximum). The note with it: HepG2 Attagene TRANS-FACTORIAL M19 internal marker reporter. The essentials: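 Gain-of-signal in reporter mRNA, relative to DMSO, was scored from capillary electrophoresis fluorescence. HepG2 cells carried transiently transfected multiple reporter transcription units and were incubated with test chemicals for 24 h.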

Experiment [18] in a line: ATG_GAL4_TRANS: Attagene TRANS-FACTORIAL HepG2 Assay for GAL4 (Internal Marker) (AID 2282976; active = hit-call score of the fitted dose curve at least 0.9, where 1 is the maximum). The following applies: HepG2 Attagene TRANS GAL4 internal marker reporter. The essentials:
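Liver HepG2 line bearing multiplexed GAL4-UAS reporter constructs; 24 h chemical treatment. Transcripts were quantified as fluorescent fragments on capillary electrophoresis after RT-PCR and HpaI cut, with activity fitted upward from DMSO.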

Experiment [19] is described as follows: ATG_Sox_CIS: Attagene CIS-FACTORIAL HepG2 Assay for human SRY-box transcription factor (SOX) (AID 2282960). The note with it: HepG2 Attagene cis-factorial SOX reporter, mRNA; actives raise or lower the signal. The essentials:
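Using transiently transfected HepG2 cells, reporter transcription driven by cis elements was assessed 24 h after dosing. Signal was fluorescence of capillary-separated RT-PCR products, with DMSO defining baseline activity.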

Chain of Paired box protein Pax-6 (Homo sapiens) (P26367 whole entry, looked up): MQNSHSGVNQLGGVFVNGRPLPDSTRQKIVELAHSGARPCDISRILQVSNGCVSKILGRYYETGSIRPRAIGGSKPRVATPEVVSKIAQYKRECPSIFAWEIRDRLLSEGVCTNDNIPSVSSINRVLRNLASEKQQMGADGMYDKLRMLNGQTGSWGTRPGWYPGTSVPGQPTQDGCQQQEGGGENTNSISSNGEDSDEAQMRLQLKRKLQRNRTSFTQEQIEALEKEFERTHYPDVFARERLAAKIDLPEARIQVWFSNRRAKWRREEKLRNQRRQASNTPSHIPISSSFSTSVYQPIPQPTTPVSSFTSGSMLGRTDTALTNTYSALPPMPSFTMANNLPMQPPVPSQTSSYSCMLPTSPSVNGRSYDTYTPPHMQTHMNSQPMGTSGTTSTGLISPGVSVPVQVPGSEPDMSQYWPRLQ
Chain of Estrogen receptor (Homo sapiens) (P03372 whole entry, looked up, the tested form may be a part): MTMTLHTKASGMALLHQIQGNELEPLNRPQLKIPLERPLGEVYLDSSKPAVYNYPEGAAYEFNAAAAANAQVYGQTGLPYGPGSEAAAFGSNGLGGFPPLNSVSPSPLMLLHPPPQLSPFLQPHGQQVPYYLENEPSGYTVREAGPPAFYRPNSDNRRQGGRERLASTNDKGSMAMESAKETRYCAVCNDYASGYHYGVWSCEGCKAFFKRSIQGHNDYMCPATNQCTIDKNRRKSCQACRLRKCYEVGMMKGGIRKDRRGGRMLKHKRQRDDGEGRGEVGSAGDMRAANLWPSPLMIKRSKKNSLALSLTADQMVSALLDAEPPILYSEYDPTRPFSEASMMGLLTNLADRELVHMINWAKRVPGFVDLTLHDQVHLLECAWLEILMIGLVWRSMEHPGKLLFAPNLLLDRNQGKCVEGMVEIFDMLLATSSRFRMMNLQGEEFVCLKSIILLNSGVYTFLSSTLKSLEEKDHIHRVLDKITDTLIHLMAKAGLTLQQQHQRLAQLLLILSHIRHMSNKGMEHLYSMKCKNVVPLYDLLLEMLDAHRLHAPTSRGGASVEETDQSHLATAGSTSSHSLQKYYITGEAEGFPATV
Chain of X-box-binding protein 1 (Homo sapiens) (P17861 whole entry, looked up): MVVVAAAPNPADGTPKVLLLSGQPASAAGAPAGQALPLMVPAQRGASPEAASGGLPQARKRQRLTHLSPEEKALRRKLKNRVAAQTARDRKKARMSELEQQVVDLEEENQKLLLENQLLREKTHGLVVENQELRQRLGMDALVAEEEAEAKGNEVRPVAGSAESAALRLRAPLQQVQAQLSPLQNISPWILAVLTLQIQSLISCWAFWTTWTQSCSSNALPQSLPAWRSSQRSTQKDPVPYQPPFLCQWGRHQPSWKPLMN
Chain of Transcription factor Sp1 (Homo sapiens) (P08047 whole entry, looked up): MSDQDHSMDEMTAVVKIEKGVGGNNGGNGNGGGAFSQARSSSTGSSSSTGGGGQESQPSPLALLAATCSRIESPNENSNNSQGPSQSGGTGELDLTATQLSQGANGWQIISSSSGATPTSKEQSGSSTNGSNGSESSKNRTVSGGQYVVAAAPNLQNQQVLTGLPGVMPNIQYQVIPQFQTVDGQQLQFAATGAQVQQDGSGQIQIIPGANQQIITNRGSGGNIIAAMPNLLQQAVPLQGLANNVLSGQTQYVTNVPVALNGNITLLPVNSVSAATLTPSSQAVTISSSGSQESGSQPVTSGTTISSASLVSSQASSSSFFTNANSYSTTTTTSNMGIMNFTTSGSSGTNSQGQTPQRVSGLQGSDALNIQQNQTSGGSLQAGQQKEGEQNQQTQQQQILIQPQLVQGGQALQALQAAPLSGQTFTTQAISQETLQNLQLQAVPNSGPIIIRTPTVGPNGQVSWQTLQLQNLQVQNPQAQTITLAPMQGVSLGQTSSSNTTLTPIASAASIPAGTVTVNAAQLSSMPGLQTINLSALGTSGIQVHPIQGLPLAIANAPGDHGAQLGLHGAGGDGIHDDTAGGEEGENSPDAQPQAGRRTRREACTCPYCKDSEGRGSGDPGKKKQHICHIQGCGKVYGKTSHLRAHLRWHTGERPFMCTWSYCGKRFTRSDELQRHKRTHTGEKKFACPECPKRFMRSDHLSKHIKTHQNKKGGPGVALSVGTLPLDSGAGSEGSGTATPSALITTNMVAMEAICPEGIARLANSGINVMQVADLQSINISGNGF

Take `CC(=O)OCCc1ccccc1`: the outcome in experiment [1], in experiment [2], in experiment [3], in experiment [4], in [5] and in experiment [6] was inactive. For the same molecule, the outcome in experiment [7], in experiment [8], in experiment [9], in experiment [10], in experiment [11] and in experiment [12] was inactive. Besides, the call in experiment [13], in [14], in experiment [15] and in [16] was inactive.
As a reminder, the AC50 is the concentration at which the activity in the assay is half-maximal. For `O=C(Oc1ccccc1)c1ccccc1C(=O)Oc1ccccc1`, the outcome in experiment [1], in [2], in experiment [4], in [5], in experiment [6] and in [7] was inactive. Further, the outcome in [8], in [9], in experiment [11], in [12], in experiment [15] and in experiment [16] was inactive. Further, the molecule was classed as inactive in experiment [17] and in [18]. The AC50 in experiment [3] is 24.6 µM (active); in experiment [10], 51.4 µM (active).
Take `CCCC/C=C/C=C\C=O`: the outcome in [1], in experiment [4], in experiment [6], in [7], in experiment [8] and in [9] was inactive. Further, the outcome in [11], in experiment [12], in [15], in experiment [17] and in experiment [18] was inactive. The concentration at half-maximal activity (AC50) was 100 µM (active) in experiment [2]; 2.79 µM (active) in experiment [3]; 162 µM (active) in experiment [19]; 100 µM (active) in [10]; 6.51 µM (active) in experiment [13]; 178 µM (active) in experiment [16].
With `C=C(C)C(=O)OCCCCCCCCCCCC`, the result in experiment [1], in [2], in experiment [4], in experiment [19], in experiment [6] and in experiment [7] was inactive. For the same molecule, the molecule was called inactive in [8], in experiment [9], in experiment [10], in [11], in [12] and in experiment [13]. The molecule was called inactive in experiment [14], in experiment [16] and in experiment [17]. Moreover, the AC50 in [3] was 30.9 µM (active); in experiment [15] it was 56.7 µM (active).
With `c1ccc2c(c1)[nH]c1ccccc12`, the outcome in experiment [1], in experiment [2], in experiment [4], in [19], in experiment [6] and in [7] was inactive. For the same molecule, the molecule was called inactive in experiment [8], in experiment [9], in experiment [10], in experiment [11], in experiment [12] and in experiment [15]. The molecule was called inactive in experiment [16], in experiment [17] and in experiment [18]. Moreover, the half-maximal activity concentration (AC50) in experiment [3] is 9.54 µM (active).
As for `O=C(O)c1cc(O)c2ccccc2c1O`, the result in experiment [1], in experiment [2], in experiment [4], in [19], in experiment [6] and in experiment [7] was inactive. In addition, the outcome in experiment [8], in experiment [10], in experiment [15] and in experiment [16] was inactive. In addition, the AC50 in experiment [3] was 0.944 µM (active); in [9] it was 60.2 µM (active); in experiment [11] it was 51.6 µM (active).
